The results in this text go back to PubChem BioAssay.

Each structure is given as a SMILES string. Active and inactive are the calls of the source. Unless noted, the rule behind the calls is not given here.

Assay [1] can be described thus: compounds binding Alexa647 anti-His antibody – biochemical, small-molecule microarray, 635 nm fluorescence, artefact control for SMM control protein annotation, primary screen (AID 1128).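 Note: score merges feature fluorescence with signal-to-noise for each printed compound spot.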 As to conditions: higher = more signal.
The test system of assay [2] is Human papillomavirus type 1a E7 protein (residues 1-88). In words: HPV1a E7 small-molecule binders, primary screen, biochemical, small-molecule microarray, residues 1-88, 635 nm (AID 1129). As to conditions: small-molecule microarray binding, fluorescence 635 nm; higher = more signal.
Assay [3] concerns the target Focal adhesion kinase 1 (Homo sapiens) (UniProt Q05397). Put plainly: PTK2 protein binding on printed compound slides – biochemical, small-molecule microarray, 635/667 nm fluorescence, BSA, DTT, primary screen (AID 1130).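 Note: composite of spot emission at 667 nm and signal to noise over triplicate slides.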 As to conditions: 635 nm fluorescence, higher = more signal.
The subject of assay [4] is Fibrinogen (Alexa647-labelled). In words: Alexa647-fibrinogen binding to printed small molecules – biochemical, small-molecule microarray, 635/667 nm fluorescence, artefact control for SMM control-protein annotation, profiling panel (AID 1131).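 Note: z-score merges 667 nm fluorescence with per-spot signal-to-noise over triplicate slides.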 As to conditions: fibrinogen-A647 binding fluorescence, higher = more signal.
The target in assay [5] is Follistatin (Homo sapiens) (UniProt P19883). Put plainly: FST protein binding to printed compounds – biochemical, small-molecule microarray, 635/667 nm fluorescence, primary screen (AID 1132). Particulars: 635 nm fluorescence, higher = more signal.
Chain of Follistatin (Homo sapiens) (P19883 whole entry, looked up): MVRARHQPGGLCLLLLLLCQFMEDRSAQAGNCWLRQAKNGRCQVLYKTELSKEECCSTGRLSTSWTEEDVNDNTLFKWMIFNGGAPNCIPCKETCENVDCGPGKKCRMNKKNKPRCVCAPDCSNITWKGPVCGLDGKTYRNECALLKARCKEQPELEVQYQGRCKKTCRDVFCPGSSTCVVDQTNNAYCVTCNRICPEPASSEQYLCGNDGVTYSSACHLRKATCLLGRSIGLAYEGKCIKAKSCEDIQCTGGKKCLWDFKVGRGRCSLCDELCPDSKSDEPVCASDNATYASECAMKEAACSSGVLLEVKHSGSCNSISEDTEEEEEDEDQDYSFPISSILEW
In assay [6] the target is Fibroblast growth factor 2 (Homo sapiens) (UniProt P09038). In words: basic fibroblast growth factor binding to printed compounds – biochemical, small-molecule microarray, 635/667 nm fluorescence, primary screen (AID 1133). Particulars: FGF2, fluorescence 635/667, higher = more signal.
Chain of Fibroblast growth factor 2 (Homo sapiens) (P09038 whole entry, looked up): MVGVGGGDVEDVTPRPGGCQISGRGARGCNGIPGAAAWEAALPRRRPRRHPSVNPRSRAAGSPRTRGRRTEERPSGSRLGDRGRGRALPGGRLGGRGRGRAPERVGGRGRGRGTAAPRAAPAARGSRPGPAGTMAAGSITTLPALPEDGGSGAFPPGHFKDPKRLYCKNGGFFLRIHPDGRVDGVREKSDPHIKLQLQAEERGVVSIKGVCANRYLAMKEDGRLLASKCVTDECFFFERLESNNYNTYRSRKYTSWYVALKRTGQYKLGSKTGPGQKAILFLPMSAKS
Assay [7] in a line: JC-1 mitochondrial potential readout, lung cancer cells – cell-based, A549, JC-1 fluorescence, basal, 24 h, 100 nL, profiling panel (AID 1138).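 Note: A549 lung adenocarcinoma cells under basal conditions with no added stimulus; test concentration not given here.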 As to conditions: higher = more signal.
The next assay relates to Lefty1. In words: Lefty1 protein binding to printed compounds – biochemical, small-molecule microarray, 635/667 nm fluorescence, primary screen (AID 1139). As to conditions: fluorescence 635/667, higher = more signal.
The subject of assay [8] is wheat germ agglutinin (Triticum aestivum), Alexa647-labelled. In words: Alexa647-WGA lectin binding to printed small molecules – biochemical, small-molecule microarray, 635/667 nm fluorescence, artefact control for SMM control-protein annotation, profiling panel (AID 1140).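 Note: score merges 667 nm feature emission with signal to noise over triplicate slides.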 Particulars: WGA-A647 binding, 635 nm fluorescence, higher = more signal.
For assay [9], the target named is Luciferin 4-monooxygenase (Photinus pyralis) (UniProt P08659). Put plainly: inhibition of purified Photinus pyralis luciferase – biochemical, luminescence, purified enzyme, 2006 set, primary screen (AID 1141).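 Note: cell-free assay with purified firefly luciferase at 100 ng per well in PBS; test concentration not given here.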 As to conditions: purified firefly luciferase, SteadyGlo luminescence, 30 min; higher = more signal, called active from +8 up or from −8 down.
Chain of Luciferin 4-monooxygenase (Photinus pyralis) (P08659 whole entry, looked up): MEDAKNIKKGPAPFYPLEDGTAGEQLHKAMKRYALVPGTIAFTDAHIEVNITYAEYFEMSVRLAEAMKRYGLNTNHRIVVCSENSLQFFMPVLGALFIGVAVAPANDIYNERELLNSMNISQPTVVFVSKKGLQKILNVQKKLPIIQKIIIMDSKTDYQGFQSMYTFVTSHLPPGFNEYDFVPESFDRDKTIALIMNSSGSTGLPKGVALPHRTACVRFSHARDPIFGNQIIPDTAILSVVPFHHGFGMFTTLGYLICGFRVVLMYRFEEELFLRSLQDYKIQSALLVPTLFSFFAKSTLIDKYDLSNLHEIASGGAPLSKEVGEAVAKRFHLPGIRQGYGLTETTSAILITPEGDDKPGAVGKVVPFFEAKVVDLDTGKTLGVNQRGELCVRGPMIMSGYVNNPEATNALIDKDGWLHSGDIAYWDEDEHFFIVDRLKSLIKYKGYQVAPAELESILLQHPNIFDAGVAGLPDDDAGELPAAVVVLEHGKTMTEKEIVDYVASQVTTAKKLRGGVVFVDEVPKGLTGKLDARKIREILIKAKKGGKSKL
In assay [10] the test system is Wnt5a (protein binding on small-molecule microarray). Put plainly: small molecules binding Wnt5a protein – biophysical, small-molecule microarray, 635/667 nm fluorescence, primary screen (AID 1142).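 Note: fluorescence read at 667 nm with signal to noise per printed feature.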 Particulars: 635 nm fluorescence, higher = more signal.
Assay [11] is described as follows: ATP-based viability of Huh7 replicon cells – cell-based, CellTiter-Glo luminescence, basal, 48 h, cytotoxicity control for HCV replication inhibitor project, primary screen (AID 1143).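 Note: Huh7 hepatoma cells carrying a hepatitis C replication reporter with no stimulus; test concentration not given here.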 Particulars: higher = more signal, called active from +8 up or from −8 down. A general note: In antiviral work, replicon cells carry a viral genome segment that copies itself.
Assay [12] can be described thus: Pseudomonas biofilm growth suppression – PAO1 strain, BacTiter-Glo luminescence, LB-PBS, primary screen (AID 1144). As to conditions: P. aeruginosa PAO1 biofilm, 12 h, higher = more signal.
The nature of assay [13]: basal CRE-LacZ reporter activity in PC12 – cell-based, unstimulated, primary screen (AID 1145). Particulars: no forskolin, luminescence, 4.5 h, higher = more signal, called active from +8 up or from −8 down.
Assay [14] is described as follows: forskolin-driven CRE-LacZ activity in PC12 – cell-based, CRE-LacZ reporter, forskolin-stimulated, primary screen (AID 1146).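 Note: PC12 cells with 6xCRE LacZ reporter stimulated by forskolin 10 µM; beta-galactosidase reporter signal reflecting CREB driven transcription.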 As to conditions: luminescence, 4.5 h, higher = more signal, called active from +8 up or from −8 down.
Assay [15] concerns the target Streptavidin (Streptomyces avidinii) (UniProt P22629). Put plainly: compounds binding control protein streptavidin – biophysical, small-molecule microarray, 635/667 nm fluorescence, artefact control for SMM compound annotation, primary screen (AID 1147).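 Note: signal reflects streptavidin binding to arrayed compounds as a control protein.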 Particulars: higher = more signal.
Assay [16] is described as follows: probe aInhba binding on compound microarray – biochemical, small-molecule microarray, 635/667 nm fluorescence, primary screen (AID 1148).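 Note: score merges 667nm spot fluorescence with signal-to-noise for antibody binding to printed compounds.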 As to conditions: higher = more signal.
The target of assay [17] is Torsin-1A (Homo sapiens) (UniProt O14656). Put plainly: TOR1A wild-type binding on microarray – cell lysate, small-molecule microarray, lysate, 635/667 nm, primary screen (AID 1149). Particulars: COS7 hTOR1A-WT lysate, 635 nm fluorescence, higher = more signal.
Chain of Torsin-1A (Homo sapiens) (O14656 whole entry, looked up): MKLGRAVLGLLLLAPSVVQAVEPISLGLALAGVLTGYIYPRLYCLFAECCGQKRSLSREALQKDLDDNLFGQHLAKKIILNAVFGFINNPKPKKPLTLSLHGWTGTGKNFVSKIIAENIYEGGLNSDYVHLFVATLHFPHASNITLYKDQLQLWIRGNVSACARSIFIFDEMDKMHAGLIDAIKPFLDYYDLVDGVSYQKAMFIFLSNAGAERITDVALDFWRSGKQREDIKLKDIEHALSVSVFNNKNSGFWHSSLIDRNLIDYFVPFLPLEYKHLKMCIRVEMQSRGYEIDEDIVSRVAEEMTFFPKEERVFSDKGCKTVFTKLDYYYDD
For assay [18] the target is unchanged. Put plainly: torsin A mutant lysate binding on microarrays – cell lysate, small-molecule microarray, COS7 lysate, 635/667 nm fluorescence, primary screen (AID 1150).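 Note: score pools 667 nm emission and signal to noise measuring lysate protein binding.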 As to conditions: COS7 hTOR1A mutant lysate, 635 nm fluorescence, higher = more signal.
Assay [19] has as its system Sonic hedgehog protein (Shh). In words: Sonic hedgehog microarray binding compounds – biochemical, small-molecule microarray, 635/667 nm fluorescence, primary screen (AID 1151).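 Note: Shh protein binding to compounds spotted on small-molecule microarray slides; score combines spot fluorescence intensity with signal-to-noise across triplicate slides.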 Particulars: 635 nm fluorescence, higher = more signal.

Chain of Streptavidin (Streptomyces avidinii) (P22629 whole entry, looked up): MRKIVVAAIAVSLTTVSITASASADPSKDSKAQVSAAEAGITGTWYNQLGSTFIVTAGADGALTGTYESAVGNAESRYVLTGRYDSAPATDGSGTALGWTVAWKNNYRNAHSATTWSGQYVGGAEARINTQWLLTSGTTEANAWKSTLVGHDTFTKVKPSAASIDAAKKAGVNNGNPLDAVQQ
Chain of Focal adhesion kinase 1 (Homo sapiens) (Q05397 whole entry, looked up): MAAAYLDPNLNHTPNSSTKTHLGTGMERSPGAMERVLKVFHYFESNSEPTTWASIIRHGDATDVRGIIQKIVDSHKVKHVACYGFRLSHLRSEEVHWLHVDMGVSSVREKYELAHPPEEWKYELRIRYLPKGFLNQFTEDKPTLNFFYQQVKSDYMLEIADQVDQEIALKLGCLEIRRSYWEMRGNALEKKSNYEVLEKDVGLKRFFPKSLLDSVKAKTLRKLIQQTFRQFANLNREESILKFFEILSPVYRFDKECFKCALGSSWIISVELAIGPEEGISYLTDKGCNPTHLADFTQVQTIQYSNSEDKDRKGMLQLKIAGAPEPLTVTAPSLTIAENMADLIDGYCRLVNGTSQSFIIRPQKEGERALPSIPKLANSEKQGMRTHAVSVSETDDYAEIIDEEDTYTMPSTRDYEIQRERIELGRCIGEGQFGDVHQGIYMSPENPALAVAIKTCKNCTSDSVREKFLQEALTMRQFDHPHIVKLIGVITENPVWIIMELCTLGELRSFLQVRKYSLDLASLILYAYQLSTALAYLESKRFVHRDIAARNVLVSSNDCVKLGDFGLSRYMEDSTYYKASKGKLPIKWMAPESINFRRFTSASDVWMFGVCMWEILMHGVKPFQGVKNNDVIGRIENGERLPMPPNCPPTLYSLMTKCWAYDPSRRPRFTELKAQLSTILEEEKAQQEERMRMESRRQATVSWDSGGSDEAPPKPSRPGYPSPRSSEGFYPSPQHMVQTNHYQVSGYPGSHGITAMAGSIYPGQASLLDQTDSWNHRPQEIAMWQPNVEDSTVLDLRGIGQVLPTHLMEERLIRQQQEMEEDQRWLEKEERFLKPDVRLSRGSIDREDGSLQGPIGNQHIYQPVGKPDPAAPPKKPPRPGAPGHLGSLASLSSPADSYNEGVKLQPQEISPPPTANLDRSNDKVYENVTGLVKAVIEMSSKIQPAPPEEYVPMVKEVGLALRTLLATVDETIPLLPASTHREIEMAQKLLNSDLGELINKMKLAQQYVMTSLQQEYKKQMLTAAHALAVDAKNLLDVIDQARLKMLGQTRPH

For the compound `CC(C)C[C@@H]1NC(=O)[C@H]2C[C@@H](C(=O)NCCCCCCNC(=O)CS)[C@@H](c3ccc(O)cc3)N2C1=O`, the composite z-score is 2.26 in assay [1]; 1.22 in assay [2]; 0.87 in [3]; 0.0675 in assay [4]; 1.3 in assay [5]; 1.78 in [6]. The composite z-score with Lefty1 is 0.543; in assay [8], 0.0059; in assay [10] it was 0.472; in assay [15], -0.406; in [16] it was -0.179; in the assay with Torsin-1A (Homo sapiens) [17], 1. Moreover, the composite z-score in the assay with Torsin-1A (Homo sapiens) [18] was found to be 0.766; in [19] it was 1.84. In addition, the z-score is -1.02 in [7]; -0.938 (inactive) in assay [9]; 1.03 (inactive) in assay [11]; -1.02 (inactive) in assay [12]; -0.805 (inactive) in assay [13]; -0.732 (inactive) in assay [14].

Turning to `O=C1OCCC=C[C@H]2OC34C=CCN(CCN5CCOCC5)C(=O)[C@H]3N(CCCO)C(=O)[C@@H]4C12` (stereo not given in full), the composite z-score was 0.0466 in [1]; -1.11 in [2]; -0.251 in [3]; -0.0881 in assay [4]; -0.0312 in assay [5]; -1.26 in [6]. For the same compound, the composite z-score is -0.0933 in the assay on Lefty1; -0.458 in assay [8]; -0.543 in assay [10]; -0.613 in assay [15]; -0.0066 in [16]; -1.78 in the assay with Torsin-1A (Homo sapiens) [17]. In addition, the figures for the composite z-score (with Torsin-1A (Homo sapiens) [18]; in [19]) were -1.33 and 0.243, respectively. For the same compound, the z-score was -0.962 in assay [7]; -0.552 (inactive) in assay [9]; -2.19 (inactive) in [11]; -0.561 (inactive) in assay [12]; -0.354 (inactive) in assay [13]; 1.74 (inactive) in assay [14].

With `COC(=O)c1c(CC[C@@H](CO)NC(=O)N[C@@H](Cc2ccccc2)Cn2cc(-c3cncn3C)nn2)oc(C(C)=O)c1C(=O)OC`, the composite z-score in assay [1] was 0.579; in assay [2], 0.873; in assay [3], -0.179; in assay [4], 0.107; in assay [5] it was 1.01; in [6], -0.0088. Also, the composite z-score in the assay with Lefty1 was 0.847; in assay [8], 0.391; in assay [10], -0.245; in assay [15], -0.0808; in assay [16] it was 0.0872; in the assay with Torsin-1A (Homo sapiens) [17], 0.443. Also, the results for the composite z-score (in the assay with Torsin-1A (Homo sapiens) [18]; in assay [19]) were 1.26 and 1.75, respectively. Further, the z-score in assay [7] is -0.691; in [9] it was 0.879 (inactive); in assay [11] it was -3.29 (inactive); in [12], -0.662 (inactive); in assay [13], -0.491 (inactive); in assay [14], -0.566 (inactive).

On to `COC(=O)[C@@H]1N=C(c2ccc(OCCCO)cc2)O[C@@H]1c1ccccc1CN=[N+]=[N-]`, for which the composite z-score is -0.125 in assay [1]; 0.943 in assay [2]; 0.841 in assay [3]; 0.38 in assay [4]; 0.233 in assay [5]; -0.633 in assay [6]. In addition, the composite z-score is -0.119 with Lefty1; 0.939 in assay [8]; -0.257 in assay [10]; 0.551 in [15]; 0.177 in [16]; -1.73 in the assay with Torsin-1A (Homo sapiens) [17]. The composite z-score with Torsin-1A (Homo sapiens) [18] was -0.938; in [19] it was 0.0121. Moreover, the z-score in assay [7] is 0.22; in assay [9] it was -0.0813 (inactive); in assay [11] it was -1.04 (inactive); in assay [12], -0.245 (inactive); in assay [13], -0.268 (inactive); in [14] it was 0.0126 (inactive).
